The source made the active and inactive calls.
Experiments:
[1] = system: PRMT1 (protein arginine N-methyltransferase 1); test: small molecules binding arginine methyltransferase PRMT1 – biochemical, small-molecule microarray, 635 nm fluorescence, primary screen (AID 1088); conditions: higher = more signal;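 further: binding of Prmt1 protein to compounds spotted on small-molecule microarray slides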
[2] = growth effects on S. cerevisiae YJM789 – YJM789 clinical isolate, OD600, 24 h, basal, primary screen (AID 1089); conditions: higher = more signal, called active from +8 up or from −8 down;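 further: growth of clinical yeast isolate S. cerevisiae YJM 789 seeded 1000 cells per well; test concentration not given here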
[3] = S. pombe growth modifiers, basal conditions – strain 972, OD600, 24 h, no modulator, primary screen (AID 1090);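 further: basal condition with compound alone and no growth modifier present; test concentration not given here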; conditions: S. pombe 972 growth, higher = more signal, called active from +8 up or from −8 down
[4] = budding yeast growth modifiers under rapamycin – strain BY4716, OD600, 96 h, primary screen (AID 1091); further: test concentration not given here; conditions: S. cerevisiae BY4716 + rapamycin, higher = more signal, called active from +8 up or from −8 down
[5] = biological target: Torsin-1A-interacting protein 2 (Homo sapiens) (UniProt Q8NFQ8); test: small molecules binding lysate-expressed LULL1 – cell lysate, human LULL1 lysate, 635/667 nm fluorescence, primary screen (AID 1092); conditions: small-molecule microarray, hLULL1 lysate binding, 635 nm fluorescence; higher = more signal;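 further: probe is lysate of COS7 cells overexpressing human LULL1; score merges per-feature 667 nm fluorescence with signal-to-noise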
[6] = optical density change of DRC41 E. coli – strain DRC41, OD650, 24 h, E. coli filamentation project, primary screen (AID 1093);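 further: MC1000 strain lacking acrAB efflux and sulA so SOS filamentation is blocked; test concentration not given here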; conditions: E. coli DRC41 growth, higher = more signal, called active from +8 up or from −8 down
[7] = probe aLefty2 binding to arrayed compounds – biochemical, biotinylated probe, 635/667 nm fluorescence, primary screen (AID 1094); conditions: small-molecule microarray, higher = more signal;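 further: score merges spot fluorescence near 667 nm with spot signal-to-noise ratio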
[8] = system: Noggin (protein binding on small-molecule microarray); test: small molecules binding Noggin protein – biochemical, 635/667 nm fluorescence, primary screen (AID 1095); conditions: 635 nm fluorescence, higher = more signal;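 further: score merges 667 nm feature fluorescence with signal to noise over triplicate slides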
[9] = biological target: Neurogenic locus notch homolog protein 3 (Homo sapiens) (UniProt Q9UM47); test: small molecules binding NOTCH3 protein – biochemical, 635/667 nm fluorescence, primary screen (AID 1096); conditions: small-molecule microarray, 635 nm fluorescence, higher = more signal
[10] = probe aEGFR binding to arrayed compounds – biochemical, biotinylated probe, 635/667 nm fluorescence, primary screen (AID 1097); conditions: small-molecule microarray, higher = more signal;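 further: probe is a biotinylated anti-EGFR antibody binding compounds printed on slides; score combines fluorescence near 667 nm and signal to noise of each spot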
[11] = system: Plasmodium falciparum Sir2 (PF13_0152, Sir2A); test: Plasmodium falciparum Sir2A binding compounds – biochemical, small-molecule microarray, 635 nm fluorescence, primary screen (AID 1098); conditions: fluorescence 635 nm, higher = more signal;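 further: score merges spot fluorescence intensity with its signal-to-noise ratio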
[12] = probe aDKK1 binding to arrayed compounds – biochemical, biotinylated probe, 635/667 nm fluorescence, primary screen (AID 1099); conditions: small-molecule microarray, higher = more signal;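 further: score merges 667nm spot fluorescence with signal to noise across triplicate slides; reference of the scale not given here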
[13] = probe aCHRDL2 binding to arrayed compounds – biochemical, biotinylated probe, 635/667 nm fluorescence, primary screen (AID 1100); conditions: small-molecule microarray, higher = more signal
[14] = change in splice reporter luminescence, either direction, cell-based, HEK293, spliceosome inhibition project, primary screen (AID 1101); conditions: HEK293 splicing luciferase reporter, 24 h, higher = more signal, called active from +8 up or from −8 down;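 further: HEK293 cells carrying a splicing-competent luciferase reporter gene; test concentration not given here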
[15] = biological target: Fibroblast growth factor 10 (Homo sapiens) (UniProt O15520); test: compounds binding fibroblast growth factor 10 – biochemical, small-molecule microarray, 635 nm fluorescence, primary screen (AID 1102); conditions: FGF10 binding, fluorescence 635 nm, higher = more signal
[16] = system: glycogen synthase kinase-3 (GSK3A per assay name; protocol says GSK3B); test: compounds binding glycogen synthase kinase-3 – biochemical, small-molecule microarray, 635 nm fluorescence, GSK3A, primary screen (AID 1103); conditions: fluorescence 635 nm, higher = more signal; further: the record names both GSK3A and GSK3B
[17] = biological target: Epidermal growth factor receptor (Homo sapiens) (UniProt P00533); test: compounds binding epidermal growth factor receptor – biochemical, small-molecule microarray, 635 nm fluorescence, primary screen (AID 1104); conditions: EGFR binding, higher = more signal;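 further: score merges 667 nm emission intensity with spot signal to noise over triplicate slides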
[18] = biological target: Follistatin-related protein 3 (Homo sapiens) (UniProt O95633); test: compounds binding follistatin-related protein 3 – biochemical, small-molecule microarray, 635 nm fluorescence, primary screen (AID 1105); conditions: FSTL3 binding, higher = more signal;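 further: score merges emission near 667 nm and signal to noise per printed spot across three slides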
[19] = biological target: Dickkopf-related protein 1 (Homo sapiens) (UniProt O94907); test: small molecules binding DKK1 protein – biochemical, small-molecule microarray, 635 nm fluorescence scan, primary screen (AID 1106); conditions: higher = more signal;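 further: score merges emission near 667 nm with signal to noise over three replicate slides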
[20] = system: Inhibin beta A chain (activin A); test: small molecules binding activin A – biochemical, small-molecule microarray, 635 nm fluorescence scan, primary screen (AID 1107); conditions: INHBA, higher = more signal;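 further: mouse activin A protein probed at 4.33 µg/mL on printed slides; score merges bound-protein fluorescence near 667 nm with spot signal-to-noise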

Sequence of Fibroblast growth factor 10 (Homo sapiens) (O15520 whole entry, looked up): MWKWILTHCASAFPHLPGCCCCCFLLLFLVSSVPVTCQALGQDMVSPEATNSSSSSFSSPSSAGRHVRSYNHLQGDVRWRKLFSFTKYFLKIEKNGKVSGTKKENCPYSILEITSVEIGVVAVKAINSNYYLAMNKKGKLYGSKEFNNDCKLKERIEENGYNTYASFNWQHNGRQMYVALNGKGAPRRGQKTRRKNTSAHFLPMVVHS
Sequence of Dickkopf-related protein 1 (Homo sapiens) (O94907 whole entry, looked up): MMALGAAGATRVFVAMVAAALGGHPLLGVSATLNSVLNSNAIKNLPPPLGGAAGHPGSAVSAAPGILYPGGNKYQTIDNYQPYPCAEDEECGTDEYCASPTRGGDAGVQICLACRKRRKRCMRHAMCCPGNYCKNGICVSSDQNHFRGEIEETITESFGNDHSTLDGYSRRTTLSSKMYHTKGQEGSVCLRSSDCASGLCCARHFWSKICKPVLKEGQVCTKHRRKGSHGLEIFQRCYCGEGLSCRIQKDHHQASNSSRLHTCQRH
Sequence of Epidermal growth factor receptor (Homo sapiens) (P00533 whole entry, looked up): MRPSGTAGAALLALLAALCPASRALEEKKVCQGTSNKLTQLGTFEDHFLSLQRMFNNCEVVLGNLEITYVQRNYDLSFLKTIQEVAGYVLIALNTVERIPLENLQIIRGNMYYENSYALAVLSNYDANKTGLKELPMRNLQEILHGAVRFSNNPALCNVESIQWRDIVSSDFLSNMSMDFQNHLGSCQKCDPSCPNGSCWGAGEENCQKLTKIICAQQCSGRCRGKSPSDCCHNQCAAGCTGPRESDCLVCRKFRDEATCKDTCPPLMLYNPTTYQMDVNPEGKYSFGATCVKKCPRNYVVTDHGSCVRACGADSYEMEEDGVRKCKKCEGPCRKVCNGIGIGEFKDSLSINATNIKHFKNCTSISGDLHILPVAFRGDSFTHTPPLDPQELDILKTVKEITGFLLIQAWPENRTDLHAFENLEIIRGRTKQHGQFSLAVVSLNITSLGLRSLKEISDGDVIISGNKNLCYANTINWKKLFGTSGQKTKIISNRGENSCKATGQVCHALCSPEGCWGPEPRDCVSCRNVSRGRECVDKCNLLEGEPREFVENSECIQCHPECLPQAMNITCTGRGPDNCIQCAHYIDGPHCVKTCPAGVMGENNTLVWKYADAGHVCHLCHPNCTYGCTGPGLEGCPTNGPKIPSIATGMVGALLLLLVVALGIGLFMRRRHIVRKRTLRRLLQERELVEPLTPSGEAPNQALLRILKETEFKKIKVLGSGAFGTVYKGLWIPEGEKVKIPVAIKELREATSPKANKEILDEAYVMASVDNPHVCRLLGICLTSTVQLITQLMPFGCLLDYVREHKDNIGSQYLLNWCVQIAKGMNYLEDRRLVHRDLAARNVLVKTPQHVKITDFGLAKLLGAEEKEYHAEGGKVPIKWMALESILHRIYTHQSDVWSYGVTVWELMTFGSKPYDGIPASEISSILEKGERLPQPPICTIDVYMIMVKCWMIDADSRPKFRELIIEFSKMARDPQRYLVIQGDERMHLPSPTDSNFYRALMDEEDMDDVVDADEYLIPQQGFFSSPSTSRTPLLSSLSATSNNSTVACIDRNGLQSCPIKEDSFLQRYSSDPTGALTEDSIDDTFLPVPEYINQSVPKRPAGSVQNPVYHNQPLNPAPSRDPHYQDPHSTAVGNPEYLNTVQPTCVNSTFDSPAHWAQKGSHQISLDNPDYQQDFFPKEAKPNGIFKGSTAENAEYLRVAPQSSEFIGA
Sequence of Follistatin-related protein 3 (Homo sapiens) (O95633 whole entry, looked up): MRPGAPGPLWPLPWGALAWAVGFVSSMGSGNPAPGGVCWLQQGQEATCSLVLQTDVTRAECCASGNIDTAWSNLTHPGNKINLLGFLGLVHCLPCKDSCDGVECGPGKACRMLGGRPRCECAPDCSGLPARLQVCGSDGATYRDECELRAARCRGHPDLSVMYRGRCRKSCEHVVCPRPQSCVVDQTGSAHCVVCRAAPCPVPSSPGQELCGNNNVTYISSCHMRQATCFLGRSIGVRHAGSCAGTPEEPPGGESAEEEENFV
Sequence of Torsin-1A-interacting protein 2 (Homo sapiens) (Q8NFQ8 whole entry, looked up): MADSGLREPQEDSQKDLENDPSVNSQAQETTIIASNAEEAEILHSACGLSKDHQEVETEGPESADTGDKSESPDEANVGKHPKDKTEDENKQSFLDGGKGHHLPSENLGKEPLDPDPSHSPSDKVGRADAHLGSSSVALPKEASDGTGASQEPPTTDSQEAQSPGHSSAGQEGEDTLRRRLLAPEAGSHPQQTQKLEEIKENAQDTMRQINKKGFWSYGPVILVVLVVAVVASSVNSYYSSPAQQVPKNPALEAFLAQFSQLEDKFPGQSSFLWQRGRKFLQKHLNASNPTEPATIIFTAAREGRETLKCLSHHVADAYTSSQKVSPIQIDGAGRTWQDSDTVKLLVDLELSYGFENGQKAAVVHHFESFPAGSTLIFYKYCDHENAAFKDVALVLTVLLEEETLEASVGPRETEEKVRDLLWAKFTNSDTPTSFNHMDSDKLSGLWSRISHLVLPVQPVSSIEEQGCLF
Sequence of Neurogenic locus notch homolog protein 3 (Homo sapiens) (Q9UM47 whole entry, looked up): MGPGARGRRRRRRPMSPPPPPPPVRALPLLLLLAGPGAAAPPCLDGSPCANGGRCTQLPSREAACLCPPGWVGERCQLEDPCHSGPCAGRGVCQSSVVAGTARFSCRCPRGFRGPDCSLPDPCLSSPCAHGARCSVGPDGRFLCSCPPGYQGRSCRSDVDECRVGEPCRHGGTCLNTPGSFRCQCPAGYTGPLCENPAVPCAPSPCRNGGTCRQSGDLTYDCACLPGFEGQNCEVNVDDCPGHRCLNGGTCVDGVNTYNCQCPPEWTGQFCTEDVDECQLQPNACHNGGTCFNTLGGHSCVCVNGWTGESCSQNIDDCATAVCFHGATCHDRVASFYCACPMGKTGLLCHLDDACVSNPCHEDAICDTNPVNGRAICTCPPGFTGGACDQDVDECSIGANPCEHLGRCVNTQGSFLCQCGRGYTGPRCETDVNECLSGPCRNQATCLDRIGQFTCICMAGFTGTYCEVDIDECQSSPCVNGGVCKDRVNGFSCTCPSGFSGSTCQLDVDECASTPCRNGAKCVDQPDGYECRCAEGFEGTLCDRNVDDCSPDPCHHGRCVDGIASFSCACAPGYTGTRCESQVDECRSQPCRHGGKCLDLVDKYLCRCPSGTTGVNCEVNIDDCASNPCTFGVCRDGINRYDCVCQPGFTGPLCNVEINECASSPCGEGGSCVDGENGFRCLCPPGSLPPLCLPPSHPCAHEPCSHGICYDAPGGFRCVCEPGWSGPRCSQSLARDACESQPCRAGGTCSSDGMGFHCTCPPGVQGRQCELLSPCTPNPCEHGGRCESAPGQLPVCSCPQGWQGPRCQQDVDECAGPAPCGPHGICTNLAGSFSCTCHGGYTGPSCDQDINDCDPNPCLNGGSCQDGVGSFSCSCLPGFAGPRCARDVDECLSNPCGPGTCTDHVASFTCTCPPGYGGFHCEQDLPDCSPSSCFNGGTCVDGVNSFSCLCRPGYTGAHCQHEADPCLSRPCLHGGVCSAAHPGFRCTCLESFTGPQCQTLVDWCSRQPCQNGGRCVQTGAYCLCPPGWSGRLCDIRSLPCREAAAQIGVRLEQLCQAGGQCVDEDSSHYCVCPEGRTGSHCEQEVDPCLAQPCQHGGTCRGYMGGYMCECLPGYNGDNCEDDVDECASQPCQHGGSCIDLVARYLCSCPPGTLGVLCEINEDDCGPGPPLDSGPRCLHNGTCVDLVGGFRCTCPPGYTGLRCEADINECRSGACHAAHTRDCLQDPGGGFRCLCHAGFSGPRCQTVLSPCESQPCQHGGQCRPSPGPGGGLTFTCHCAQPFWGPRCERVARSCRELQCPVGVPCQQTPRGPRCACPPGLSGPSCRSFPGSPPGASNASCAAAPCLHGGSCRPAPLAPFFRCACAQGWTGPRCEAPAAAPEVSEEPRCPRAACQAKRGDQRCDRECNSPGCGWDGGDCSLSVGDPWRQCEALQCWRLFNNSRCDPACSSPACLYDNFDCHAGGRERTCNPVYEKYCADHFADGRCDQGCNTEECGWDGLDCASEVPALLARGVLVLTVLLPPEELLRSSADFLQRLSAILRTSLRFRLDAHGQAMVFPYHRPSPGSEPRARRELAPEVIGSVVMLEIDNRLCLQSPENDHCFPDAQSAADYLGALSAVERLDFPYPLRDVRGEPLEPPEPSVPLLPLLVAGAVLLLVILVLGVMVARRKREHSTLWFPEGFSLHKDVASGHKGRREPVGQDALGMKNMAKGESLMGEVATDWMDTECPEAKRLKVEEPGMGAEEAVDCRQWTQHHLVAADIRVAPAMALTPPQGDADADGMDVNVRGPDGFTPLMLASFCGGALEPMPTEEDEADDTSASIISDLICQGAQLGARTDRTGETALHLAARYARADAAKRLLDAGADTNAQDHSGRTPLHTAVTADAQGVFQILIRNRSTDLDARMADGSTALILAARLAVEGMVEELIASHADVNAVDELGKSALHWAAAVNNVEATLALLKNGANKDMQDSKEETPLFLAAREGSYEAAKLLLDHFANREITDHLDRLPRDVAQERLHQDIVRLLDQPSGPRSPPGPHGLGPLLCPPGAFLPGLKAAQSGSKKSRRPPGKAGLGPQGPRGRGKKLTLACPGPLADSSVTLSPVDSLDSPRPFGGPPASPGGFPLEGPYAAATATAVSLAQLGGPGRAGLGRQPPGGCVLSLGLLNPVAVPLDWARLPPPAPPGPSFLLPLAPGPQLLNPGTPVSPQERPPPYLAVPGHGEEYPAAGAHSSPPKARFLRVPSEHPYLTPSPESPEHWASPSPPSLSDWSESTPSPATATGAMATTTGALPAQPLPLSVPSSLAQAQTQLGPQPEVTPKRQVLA

| SMILES | composite z-score [1] | z-score [2] | z-score [3] | z-score [4] | composite z-score [5] | z-score [6] | composite z-score [7] | composite z-score [8] | composite z-score [9] | composite z-score [10] | composite z-score [11] | composite z-score [12] | composite z-score [13] | z-score [14] | composite z-score [15] | composite z-score [16] | composite z-score [17] | composite z-score [18] | composite z-score [19] | composite z-score [20] |
| --- | --- | --- | --- | --- | --- | --- | --- | --- | --- | --- | --- | --- | --- | --- | --- | --- | --- | --- | --- | --- |
| CCC=CCCC(OC(=O)c1ccc(Br)cc1)C1=CCCCC1=O (stereo not given) | 1.33 | -1.32 (inactive) | -5.44 (inactive) | -2.98 (inactive) | 1.35 | -0.133 (inactive) | -0.0018 | 0.493 | 0.554 | -0.0187 | 0.964 | -0.305 | 0.457 | 0.798 (inactive) | 0.681 | 0.166 | 0.718 | 1.05 | 0.592 | 1.55 |
| CC=CC1=C(CO)C(=O)[C@@H]2O[C@@H]2C1=O | 0.114 | -0.767 (inactive) | -0.738 (inactive) | -0.624 (inactive) | -1.02 | 0.199 (inactive) | -0.199 | 1.58 | 0.406 | 0.0083 | 0.148 | -0.703 | -1.79 | -0.546 (inactive) | 0.799 | 0.571 | 1.01 | 1.17 | 1.57 | 1.49 |
| CO[C@H]1COC(=O)[C@H](C)NC(=O)CC=C[C@@H](C)[C@H](OC)COC(=O)[C@@H](OCc2ccccc2)C=C[C@@H]1C | 0.269 | -0.365 (inactive) | -0.123 (inactive) | -0.118 (inactive) | -0.986 | 0.786 (inactive) | -0.166 | 0.941 | -0.458 | -0.15 | 0.68 | -0.747 | -1.33 | -0.00187 (inactive) | 0.0389 | 0.362 | 0.475 | 0.492 | 0.834 | 1.34 |
| CCCNC(=O)OC[C@H]1O[C@H](CCON=C(C)C)C=C[C@@H]1Oc1ccc(OC)cc1 | 0.612 | -0.578 (inactive) | -5.54 (inactive) | 0.0158 (inactive) | 0.876 | 0.964 (inactive) | 0.0472 | 0.422 | -0.216 | -0.0581 | 0.415 | 0.325 | 0.707 | -0.0557 (inactive) | 0.325 | -0.515 | -0.0864 | -0.125 | -0.288 | 1.23 |
| C[C@H]1COC(=O)[C@@H]2CCCN2C(=O)[C@@H](C)COC(=O)[C@H](Cc2ccccc2)NC1=O | 0.907 | -0.801 (inactive) | 0.103 (inactive) | -1.2 (inactive) | 1.24 | 0.0412 (inactive) | -0.141 | 0.396 | 0.889 | 0.081 | 0.878 | -0.275 | -0.647 | 0.282 (inactive) | 0.338 | 0.727 | 0.911 | 0.511 | 0.374 | -0.372 |
| CON=CC[C@@H]1C=C[C@H](OC(C)=O)[C@@H](COC(C)=O)O1 | 0.0622 | 0.586 (inactive) | 0.141 (inactive) | 0.35 (inactive) | 0.172 | -0.0614 (inactive) | 0.253 | 0.532 | -0.0592 | -0.184 | 0.0728 | -0.146 | -0.0937 | 0.079 (inactive) | 0.277 | 0.184 | 0.393 | 0.727 | 0.531 | 1.68 |
| CC(C)=CCCC(C)=CCON=C1C[C@@H](O)[C@@H](O)[C@@H]2[C@@H]3C(=O)N(Cc4ccccc4)C(=O)[C@@H]3CC[C@@H]12 | 1.09 | 0.432 (inactive) | -0.114 (inactive) | -0.535 (inactive) | -0.859 | 0.326 (inactive) | -0.114 | 1.33 | 0.637 | 0.012 | 0.786 | -0.382 | -1.12 | -0.216 (inactive) | 1.14 | 0.279 | 0.696 | 0.955 | 1.04 | 1.09 |
| CO[C@H]1COC(=O)[C@@H](C)COC(=O)[C@H](C)NC(=O)CC=C[C@H]1C | 1.23 | 0.508 (inactive) | 0.0971 (inactive) | -0.431 (inactive) | 0.0586 | 0.414 (inactive) | -0.212 | 1.64 | 0.195 | 0.0673 | 0.473 | -0.537 | -1.73 | -0.0731 (inactive) | 0.577 | 0.732 | 0.785 | 1.54 | 1.32 | 1.13 |
| C[C@@H]1CC[C@H]2C(=O)O[C@@H](Cc3ccccc3)CN2[C@H]1c1ccc(Br)cc1 | 1.14 | 0.004 (inactive) | -2.36 (inactive) | -0.882 (inactive) | 1.16 | -0.529 (inactive) | -0.0258 | 0.31 | 0.22 | -0.0485 | 0.666 | 0.14 | -0.246 | -0.387 (inactive) | 0.383 | 0.177 | 0.389 | 0.416 | 0.783 | 0.619 |
| COc1ccc(COC(=O)NN=C2C[C@@H](O)[C@@H](O)[C@@H]3[C@@H]4C(=O)N(c5ccc(F)cc5F)C(=O)[C@@H]4CC[C@H]23)cc1 | 0.0093 | 0.201 (inactive) | -4.12 (inactive) | -0.971 (inactive) | 0.142 | 0.0412 (inactive) | 0.469 | -0.186 | -0.425 | -0.171 | 0.299 | 0.939 | 1.22 | -0.531 (inactive) | 0.0785 | -0.258 | -1.2 | -0.496 | -1.13 | -0.009 |

Reference: PubChem BioAssay
